Growth data for 28 molecules are collected here from PubChem BioAssay (NCI).

About 83,000 compounds went through this panel and 20% of them were active in at least one assay; those are over-represented in the sample as a whole.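 Step 1: grow cells in 96-well plates. Step 2: add test compound at a single concentration. Step 3: incubate 48 h. Step 4: record percent growth.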 Values without a mark were called inactive. Active and inactive are the calls of the source. The calls were made as follows: active = growth percent below 10; inactive = the rest.

Common to all, as to experiment: NCI-60 one-dose screen, 48 h (100 = growth as untreated, 0 = no growth, -100 = all killed)
Assay [1] concerns T-47D breast. The following applies: 10 µM unless noted.
The test system of assay [2] is BT-549 breast. The following applies: 10 µM unless noted.
The test system of assay [3] is MDA-MB-435 melanoma. The following applies: 10 µM unless noted.
Assay [4] relates to SW-620 colon. The following applies: 10 µM unless noted.
Assay [5] deals with MCF7 breast. The following applies: 10 µM unless noted.
Assay [6] has as its system HCT-116 colon. The following applies: 10 µM unless noted.
Assay [7] relates to HCC-2998 colon. The following applies: 10 µM.
Assay [8] concerns KM12 colon. The following applies: 10 µM unless noted.

Regarding `CCN(CCCOc1ccc2c(Nc3cc(CC(=O)Nc4cccc(F)c4)[nH]n3)ncnc2c1)CCOP(=O)(O)O`, the growth in assay [1] is 73.6%; in assay [2], 75.9%; in assay [3] it was 69.2%; in assay [4] it was 35.8%; in assay [5] it was 46.6%; in assay [6], 47.5%. For the same molecule, the growth in assay [7] was 61.4%; in assay [8] it was 21.4%.

For `COc1cc2ncnc(Oc3cccc(NC(=O)Nc4cc(C(C)(C)C(F)(F)F)on4)c3)c2cc1OC`, the growth in assay [1] is 9.47% (active); in assay [2], 37.4%; in assay [3] it was 13.3%; in assay [4], 27.4%; in assay [5], 37.8%; in assay [6] it was 10.8%. Further, the growth was 52.8% in assay [7] and 42.4% in assay [8].

With `O=C1CC(c2ccc(Cl)cc2)c2ncn(-c3cccc(Cl)c3)c2N1` (centres undefined), the growth is 68.7% in assay [1]; 52.5% in assay [2]; -16.8% (active) in assay [3]; 26% in assay [4]; 61.2% in assay [5]; 19.1% in assay [6]. Moreover, the growth in assay [7] is 77.4%; in assay [8], 54.1%.

Regarding `O=C(NO)c1ccc(Cn2c(=O)n(CCc3ccccc3)c(=O)c3ccccc32)cc1`, the growth in assay [1] is 29%; in assay [2], 52.4%; in assay [3], 19.1%; in assay [4], 20.9%; in assay [5], 27.9%; in assay [6], 4.18% (active). Moreover, the growth in assay [7] was 62.5%; in assay [8], 25.2%.

`CO/C=C/C(=O)c1cc2cnc3c(=N)cc(NC(=O)C(C)C)c([nH]1)c23`: the growth is -53.1% (active) in assay [1]; -58.9% (active) in assay [2]; -27.5% (active) in assay [3]; -47.8% (active) in assay [4]; 1.14% (active) in assay [5]; -55.4% (active) in assay [6]. In addition, the growth in assay [7] is -21% (active); in assay [8] it was -23.9% (active).

`O=C(/C=C/c1ccc2c(c1)OCO2)c1c(O)c2ccccc2oc1=O`: the growth is 89% in assay [1]; 95.8% in assay [2]; 104% in assay [3]; 128% in assay [4]; 88.9% in assay [5]; 86.9% in assay [6]. Further, the growth in assay [7] was 112%; in assay [8], 93.6%.

In the case of `C=CCC(=O)N[C@H](/C=C/C(=O)O)Cc1ccc(-c2cc(Cl)cc(Cl)c2)cc1`, the growth in assay [1] is 81%; in assay [2] it was 92%; in assay [3] it was 103%; in assay [4] it was 104%; in assay [5] it was 92.7%; in assay [6] it was 82.5%. For the same molecule, the growth in assay [7] was 101%; in assay [8], 98.5%.

Turning to `CCc1nc(C(N)=O)c(Nc2ccc(N3CCC(N4CCN(C)CC4)CC3)c(OC)c2)nc1NC1CCOCC1`, the growth in assay [1] is 65.1%; in assay [2], 19.9%; in assay [3] it was 52.3%; in assay [4] it was 3.96% (active); in assay [5], 25.6%; in assay [6], 5.33% (active). Besides, the growth in assay [7] was 61.4%; in assay [8], 13.8%.

Consider `C=C1C(=O)O[C@H]2[C@H]1CC/C(CNC(=O)c1cc3cc(OC)ccc3[nH]1)=C\CC[C@@]1(C)O[C@@H]21`, for which the growth in assay [1] was -46.3% (active); in assay [2], -68.1% (active); in assay [3], -48.1% (active); in assay [4] it was -72.3% (active); in assay [5], -29.6% (active); in assay [6], -81.3% (active). The growth was -90.3% (active) in assay [7] and 25.4% in assay [8].

For `COc1ccc(-c2nc(N)ncc2Oc2ccccc2OC)c(O)c1`, the growth in assay [1] was 35.5%; in assay [2] it was 36%; in assay [3] it was -16.6% (active); in assay [4], 20.6%; in assay [5], 23.4%; in assay [6] it was 15.9%. Also, the results for the growth in assay [7] and in assay [8] were 50.6% and 29.5%, respectively.

In the case of `N#Cc1c(-c2ccc(C(F)(F)F)cc2)cc(NCC2CCS(=O)(=O)CC2)n2c1nc1ccccc12`, the growth in assay [1] was 64.3%; in assay [2], 64.9%; in assay [3] it was 92.8%; in assay [4] it was 93.3%; in assay [5], 85.6%; in assay [6] it was 74.9%. The values for the growth in assay [7] and in assay [8] were 91.9% and 98.4%, respectively.

`O=C(Cn1c(=O)ccn(CCCCCCCCOc2ccc(Br)cc2)c1=O)Nc1ccc(Oc2ccc(Cl)cc2)cc1`: the growth in assay [1] is 37.8%; in assay [2] it was 54.1%; in assay [3], 65.6%; in assay [4] it was 73%; in assay [5] it was 41.3%; in assay [6], 46.5%. The values for the growth in assay [7] and in assay [8] were 75.5% and 61.7%, respectively.

Consider `C=CC[n+]1c(/C=C2\Sc3ccccc3N2C)sc(-c2ccccc2)c1-c1ccccc1`, for which the growth in assay [1] was 5.7% (active); in assay [2] it was 11.9%; in assay [3] it was 5.39% (active); in assay [4], 22.1%; in assay [5], 6.39% (active); in assay [6] it was 12%. Further, the growth in assay [7] is 29.4%; in assay [8], 14%.

For the molecule `CCN(CC)CCCC(C)Nc1cc(-c2ccc(C(F)(F)F)cc2)c(C#N)c2nc3ccccc3n12` (centres undefined), the growth was -8.16% (active) in assay [1]; -10.7% (active) in assay [2]; -64.8% (active) in assay [3]; 12.2% in assay [4]; 14.1% in assay [5]; 3.28% (active) in assay [6]. For the same molecule, the growth is 16.6% in assay [7] and 36.5% in assay [8].

Turning to `CC1(O)CC(c2nc(-c3ccc4ccc(-c5ccccc5)nc4c3)c3c(N)nccn23)C1` (centres undefined), the growth is 2.62% (active) in assay [1]; 19.5% in assay [2]; 36.3% in assay [3]; 35.4% in assay [4]; 14.5% in assay [5]; 35.3% in assay [6]. The values for the growth in assay [7] and in assay [8] were 48.7% and 8.69% (active), respectively.

As to `CC/C=C\C[C@H]1C/C=C2/C(=O)C=C[C@@H]2C/C=C\CCCC(=O)O1`, the growth in assay [1] is 39.7%; in assay [2] it was -20.4% (active); in assay [3], -45.5% (active); in assay [4] it was -51% (active); in assay [5] it was -1.97% (active); in assay [6], -67.5% (active). The growth was -79.4% (active) in assay [7] and -68.7% (active) in assay [8].

Take `COc1ccc(-c2ccc3c(N4CCOC[C@@H]4C)nc(N4CCOC[C@@H]4C)nc3n2)cc1CO`: the growth in assay [1] is -35% (active); in assay [2] it was -6.65% (active); in assay [3] it was -14.1% (active); in assay [4], 8.32% (active); in assay [5], 5.12% (active); in assay [6] it was 21.9%. Besides, the growth in assay [7] is 10.3%; in assay [8] it was 13.1%.

For `N#Cc1ccc(-n2nnc3ccccc32)cc1C#N`, the growth was 86.3% in assay [1]; 106% in assay [2]; 85.3% in assay [3]; 94.4% in assay [4]; 82% in assay [5]; 102% in assay [6]. Besides, the growth is 104% in assay [7] and 96.4% in assay [8].

With `CCOC(=O)C1=C(C)NC(=O)NC1c1cc(=O)oc2ccc(C)cc12` (centres undefined), the growth is 94.5% in assay [1]; 111% in assay [2]; 117% in assay [3]; 108% in assay [4]; 91.3% in assay [5]; 100% in assay [6]. Further, the growth is 96.2% in assay [7] and 101% in assay [8].

As for `Cc1cc2c(-c3nc4ccccn4c3N)c(O)c(O)cc2c(O)c1-c1c(C)cc2c(-c3nc4ccccn4c3N)c(O)c(O)cc2c1O`, the growth was 14.6% in assay [1]; 21.2% in assay [2]; 13.4% in assay [3]; 22.7% in assay [4]; 10.7% in assay [5]; 9.9% (active) in assay [6]. In addition, the results for the growth in assay [7] and in assay [8] were 30.7% and 22.1%, respectively.

Regarding `CC(C)(C)C(=O)OCOP(=O)(OCOC(=O)C(C)(C)C)C1CCCN(OC(=O)c2ccccc2)C1=O` (centres undefined), the growth in assay [1] was 13.8%; in assay [2], 7.84% (active); in assay [3], 45.2%; in assay [4] it was 45.1%; in assay [5], 0.983% (active); in assay [6] it was 13%. Further, the growth in assay [7] was 25.2%; in assay [8], 5.57% (active).

Turning to `CCc1nc2cc(/C=C/C(=O)NO)ccc2c(=O)n1CCc1ccc(F)cc1`, the growth in assay [1] is -0.122% (active); in assay [2], 23.8%; in assay [3] it was 17.3%; in assay [4], 6.35% (active); in assay [5], 10.2%; in assay [6], 3.23% (active). The growth is 32.4% in assay [7] and 12% in assay [8].

Turning to `C=CC(=O)N(C)[C@H]1C[C@H]2OC(C)(C1OC)n1c3ccccc3c3c4c(c5c6ccccc6n2c5c31)C(=O)NC4` (some centres undefined), the growth was 16.5% in assay [1]; -70.4% (active) in assay [2]; 6.02% (active) in assay [3]; 10.3% in assay [4]; 12.5% in assay [5]; -48.4% (active) in assay [6]. Also, the growth in assay [7] is -48.1% (active); in assay [8], 9.67% (active).

Consider `C[C@@H](NC(=O)c1ncnc(N)c1Cl)c1ncc(C(=O)Nc2cc(C(F)(F)F)c(Cl)cn2)s1`, for which the growth is 92.2% in assay [1]; 110% in assay [2]; 39.3% in assay [3]; 56.9% in assay [4]; 96.2% in assay [5]; 25.3% in assay [6]. The growth was 69.4% in assay [7] and 75.1% in assay [8].

For `COc1cc(Nc2ncc(F)c(Nc3ccc4c(n3)NC(=O)C(C)(C)O4)n2)cc(OC)c1OC`, the growth in assay [1] is 39%; in assay [2], 34.1%; in assay [3] it was 51.2%; in assay [4] it was 59.5%; in assay [5] it was 41.5%; in assay [6], 59.3%. Moreover, the growth in assay [7] is 100%; in assay [8] it was 12.3%.

Turning to `Cc1nn(-c2nc3ccccc3[nH]2)c2c1C(c1ccc(O)cc1)CC(=O)N2` (centres undefined), the growth in assay [1] was 88.7%; in assay [2], 92.7%; in assay [3], 104%; in assay [4] it was 93.5%; in assay [5] it was 109%; in assay [6], 101%. For the same molecule, the growth in assay [7] is 123%; in assay [8] it was 60.3%.

In the case of `COC[C@@H](C)n1c(C2CCOCC2)nc2c1C1C=C(OC)C(c3c(C)noc3C)=CC1N=C2` (some centres undefined), the growth is 44.6% in assay [1]; 62.6% in assay [2]; 41.6% in assay [3]; 72.1% in assay [4]; 15.5% in assay [5]; 53.4% in assay [6]. Besides, the growth was 52.7% in assay [7] and 43% in assay [8].

For `Cn1ncc(Cl)c1-c1cc(C(=O)N[C@H](CN)Cc2ccc(F)c(F)c2)oc1Cl`, the growth in assay [1] was -50.7% (active); in assay [2], -66.4% (active); in assay [3], -59.8% (active); in assay [4], 27.9%; in assay [5], -28.5% (active); in assay [6], -28.3% (active). The growth in assay [7] was -89.9% (active); in assay [8] it was -39.2% (active).
